# Source: PubChem (National Center for Advancing Translational Sciences (NCATS))
# TDP1 cell noCPT: qHTS for Inhibitors of human tyrosyl-DNA phosphodiesterase 1 (TDP1): qHTS in cells in absence of CPT; Potency, µM (series often up to 46.2 µM), for inactives: at the top dose activity change, negative = growth inhibition, hits mostly inhibitors; 420,000 compounds, 15% hits; AID 686978, 2013; DT40 Tdp1-/- hTDP1 cells, no CPT, ATP luminescence, 48 h; note: potency is the fitted concentration of half-maximal effect; nearly all actives have a fitted effect of over 55% in size
#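 Compound effects on proliferation are scored in DT40 Tdp1-/-;hTDP1 cells in the absence of CPT. ATP levels (CellTiter-Glo luminescence) are recorded after a ≥48 hr, 37 °C incubation.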
# HT1080 IDH1KD tx: qHTS for induction of synthetic lethality in tumor cells producing 2HG: qHTS for the HT-1080-IDH1KD cell line. 360,000 compounds, 2% hits. Potency, µM (titrated, usually from 46.1 µM), inactives show top-dose activity, negative = toxicity, most hits filed as cytotoxic. AID 686971, 2013. HT-1080 IDH1 knockdown viability, ATP luminescence, 48 h;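 note: potency is the fitted concentration of half-maximal effect; 0% = DMSO wells and -100% = cell-free medium wells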
#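 HT-1080-IDH1KD cells (IDH1 knocked down), 750/well in RPMI with 5% FBS, treated with compound 48 h at 37 degrees C. Viability by CellTiter-Glo luminescence, normalised to DMSO and no-cell wells; concentration-response curves classed.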
# IL1B secr inh: qHTS for Inhibitors of Inflammasome Signaling: IL-1-beta AlphaLISA Primary Screen; THP-1 LPS/ATP IL-1B secretion, AlphaLISA, 16 h; stronger effect = lower value; activity change, % at 57.5 µM; 360,000 compounds, 4.7% hits; in the data active = activity change below about -50%; inconclusive = mostly about -30% to -49%
#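 Secreted IL-1B measured by AlphaLISA bead assay after 16 h compound exposure of THP-1 cells; compounds (final up to 57.5 uM) added 1 h before LPS (250 ng/mL) and ATP (1.25 mM) stimulation; lower signal means less secretion.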
# DT40 TDP1 CPT: qHTS for Inhibitors of human tyrosyl-DNA phosphodiesterase 1 (TDP1): qHTS in cells in presence of CPT | chicken DT40 Tdp1-/-;hTDP1 cells + 20 nM CPT, ATP luminescence, 48 h | Potency, µM (series often up to 46.2 µM), inactives show top-dose activity change, negative = growth inhibition, hits mostly inhibitors | 420,000 compounds, 12% hits; note: potency is the fitted concentration of half-maximal effect; nearly all actives have a fitted effect of over 55% in size
#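 Cell growth measured by CellTiter-Glo luminescence after a minimum 48 h, 37 C compound exposure with 20 nM CPT in Tdp1-knockout DT40 cells stably expressing hTDP1, seeded 400/well; qHTS titration format.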
# HT1080-NT tox: qHTS for induction of synthetic lethality in tumor cells producing 2HG: qHTS for the HT-1080-NT fibrosarcoma cell line; Potency, µM (highest dose often 46.1 µM), without a hit: at the top dose activity, negative = less viability, most hits filed as cytotoxic; HT-1080-NT fibrosarcoma viability, CellTiter-Glo ATP luminescence, 48 h; 360,000 compounds, 1.6% hits; AID 686970, 2013;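 note: NT is the 2HG producing partner of a matched IDH1 knockdown line; potency is the fitted concentration of half-maximal effect; 0% = DMSO-treated cells and -100% = media-only wells without cells; nearly all actives have a fitted effect of over 55% in size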
#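 A 48-hour cytotoxicity screen used HT-1080-NT cells plated 2 hours before compound delivery. ATP-based CellTiter-Glo luminescence measured viability, normalized to DMSO and no-cell controls.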
# The depositor's hits bear a star; ? = inconclusive; · = no result shown; ! = a repeat was not active; [ ] = dose if it differs, or a comment. The list is not random: actives were taken first. Their share in the collection is about 19%. Unless noted, calls come from the whole dose curve; as a rule, active = well fitted curve in the direction sought with a large enough effect; inconclusive = small, poorly fitted or top-dose-only effect, or another doubt; inactive = no such curve, though single readings can be large; an effect the other way counts as inactive or inconclusive. Unless noted, % is set by controls: 0 for no effect and ±100 for the full control effect.
SMILES,TDP1 cell noCPT,HT1080 IDH1KD tx,IL1B secr inh,DT40 TDP1 CPT,HT1080-NT tox
N=C1SCC(=O)N1c1ncc(Cc2ccccc2Cl)s1,?,-2.5%,-102.3*,?,-21.5%
CC(C)(CNC(=O)c1ccc(-c2cccc(C(F)(F)F)c2)o1)N1CCOCC1,?,-0.1%,-11.4,?,-7.8%
COc1ccc(Cl)cc1NC(=O)CSc1cc(C)[nH]c(=O)n1,-16.9%,·,·,-9.2%,·
Nc1ccc2c(c1)C(=O)c1ccc(N)cc1-2,-22.3%,1.7%,-76.0*,3.1%,-1.5%
S=C(NCc1ccc2c(c1)OCO2)NCc1ccc2c(c1)OCO2,-8.6%,-4.7%,30.7,2.6%,-5.3%
COc1cc(CN(C)CC2CCCN(CCc3cccc(C(F)(F)F)c3)C2)ccc1O (centres undefined),23.1µM*,?,?,?,-25.3%
Nc1ccc(OCc2ccco2)cc1,0.0%,?,-2.0,-5.9%,-21.2%
C=CCn1c(CCCNC(=O)c2ccccc2OC)nc2ccccc21,?,-5.2%,-21.9,?,8.5%
CN1C(=O)c2ccccc2Sc2ccc(NC(=O)NCc3ccccc3Br)cc21,20.6µM*,·,·,16.4µM*,·
COC(=O)C(C#N)(CCC(=O)c1ccccc1)CCC(=O)c1ccccc1,-14.9%,23.3%,53.0,-2.2%,16.0%
O=C(NC1c2ccccc2Oc2ccccc21)c1ccc([N+](=O)[O-])cc1,-25.5%,-6.6%,-12.9,-1.6%,-0.1%
CCC(=O)N(CCC(c1ccc(C)cc1)c1ccco1)Cc1ccco1 (centres undefined),23.1µM*,-6.9%,-4.2,?,-13.0%
CCc1nc(SCc2cc(=O)c3cc(C)ccc3[nH]2)n[nH]1,-25.6%,·,·,6.0%,·
O=C(c1cn(Cc2ccccc2)nc1-c1cccnc1)N1CCc2ccccc2C1,?,-1.5%,-4.0,?,-1.2%
CC(=O)C1=C(c2cccc([N+](=O)[O-])c2)N(C(C)=O)n2c(C)nnc2S1,1.84µM*,?,-97.6*,4.61µM*,?
Cc1ccc(NS(=O)(=O)c2ccc(NC(=O)C(C)Sc3ccc(Cl)cc3)cc2)c(C)c1 (centres undefined),5.6%,?,?,?,?
CCc1ccccc1NC(=S)N=Nc1c(O)n(C)c2ccc(S(=O)(=O)N3CCOCC3)cc12,5.8µM*,-22.0%,0.2,5.17µM*,-12.2%
O=C(N/N=C/c1cc(Br)cc(Br)c1O)c1cccc(S(=O)(=O)N2CCOCC2)c1,3.66µM*,?,79.6,3.66µM*,-25.9%
CCN(Cc1cc2cc(OC)ccc2[nH]c1=O)C(=O)c1ccncc1,-10.9%,-7.2%,0.0,-7.2%,2.3%[9.24 µM]
CCOC(=O)C1(Cc2cccc(OC)c2)CCN(Cc2ccccc2OC)CC1,?,?,-4.9,-24.5%,?
CC(C)(C)C(=O)Cn1nc(Cl)nc1Cl,19.8%,9.2%,4.6,9.7%,10.9%
Cc1ccccc1OCC(=O)NNC(=O)Nc1ccc(Cl)cc1,4.61µM*,4.61µM*,59.2,5.8µM*,6.51µM*
OC(CNc1ccccc1)COc1ccc(OCC(O)CNc2ccccc2)cc1 (centres undefined),8.2µM*,20.6µM*,-50.8*,13µM*,20.6µM*
Cc1ccc(Cn2ncc3c(N4CCN(C)CC4)ncnc32)cc1,10.3µM*,-4.0%,1.7,?,-8.2%
O=C(Nc1ccc2oc(-c3cccnc3)nc2c1)c1ccc(Br)o1,?,12.5%,-17.6,?,15.6%
SMILES,TDP1 cell noCPT,HT1080 IDH1KD tx,IL1B secr inh,DT40 TDP1 CPT,HT1080-NT tox
CC(NC(=O)OCc1ccccc1)c1ccccc1 (centres undefined),-2.8%,-11.6%,-24.1,12.1%,-6.0%
CCCOc1ccccc1/C=C1\SC(N2CCCCC2)=NC1=O,5.8µM*,?,-60.8*,?,?
CC(=O)c1ccc(NC(=O)CCCSc2nc(-c3ccco3)cc(C(F)(F)F)n2)cc1,16.4µM*,·,·,23.1µM*,·
CC(=O)c1ccccc1NC(=O)CSc1nc2ccccc2c(=O)n1CCCN1CCOCC1,?,?,8.0,?,2.6%
Cc1cc(NC(=O)CC2CCCC2)ccc1Br,-21.0%,-6.7%,-20.2,-4.4%,-18.5%
C[C@H]1C=C(C(=O)NCc2nc3ccccc3[nH]2)O[C@@H](OCc2ccc(CO)cc2)C1,-17.4%,-2.9%,-15.1,-20.6%,-17.7%
COC(=O)C[C@H]1C=C[C@@H](NC(=O)c2ccncc2)[C@@H](CO)O1,4.7%,12.8%,9.6,8.0%,8.9%
CCN(CC)CCn1c2ccccc2c2nc3ccc([N+](=O)[O-])cc3cc21,4.61µM*,-29.9%,-15.6,8.2µM*,-28.5%
COc1ccc(-c2coc3cc(O)cc(O)c3c2=O)cc1,?,-5.0%,-3.2,?,-6.5%
CCOC(=O)c1nn(C)c(=S)n(C)c1=O,-5.3%,2.1%,24.4,5.5%,-1.9%
CCc1ccccc1Nc1nc(N)nc(COC(=O)c2c(C)noc2C)n1,-22.2%,-13.6%,17.6,?,0.6%[9.24 µM]
CCOC(=O)NN1C(=O)c2ccccc2NC1c1cccs1 (centres undefined),7.3%,25.4%,16.0,-2.6%,7.8%
CCOC(=O)C1(Cc2ccccc2)CCN(Cc2cccc3nccnc23)CC1,18.4µM*,-3.5%,-64.0*,?,-10.5%
C=C1C(=O)O[C@H]2C[C@H]1[C@@H](OC(C)=O)C/C(C)=C/CC/C(C)=C\CC[C@]2(C)O,2.91µM*,16.4µM*,-113.4*,2.59µM*,13µM*
COc1cccc(NC(=O)Cn2c(=O)n(CCCCC(=O)NCc3ccccc3Cl)c(=O)c3ccccc32)c1,18.4µM*,·,·,?,·
CC(=O)c1cc(-c2ccc(F)cc2)n(CCC(=O)Nc2cccnc2)c1C,-17.0%,5.7%,17.8,0.2%,0.0%
Cc1cc(C(=O)Nc2cccc(-c3ccc(N4CCOCC4)nn3)c2)ccc1[N+](=O)[O-],25.9µM*,-10.1%,-6.8,?,-21.1%
O=C(NNc1cccc(Cl)c1)c1cccnc1Oc1ccccc1,-10.9%,6.51µM*,·,1.2%,?
CCOc1ccc(S(=O)(=O)N2CCC(C(=O)Nc3ccccc3N3CCCC3)CC2)cc1,20.6µM*,12.7%,?,?,-9.0%
